Measured values published in PubChem BioAssay.
Activity calls are given as the source filed them. Unless noted, the rule behind the calls is not given here.

Columns and labels:
[1] = tested on: Wnt5a (protein binding on small-molecule microarray); assay: Wnt5a binders on small-molecule microarray, primary screen, biophysical, 635/667 nm fluorescence (AID 1142); details: 635 nm fluorescence, higher = more signal;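 note: fluorescence read at 667 nm with signal to noise per printed feature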
[2] = cell viability in Huh7 cells, primary screen, cytotoxicity control for HCV replication inhibitor project, CellTiter-Glo luminescence, basal, 48 h (AID 1143); details: Huh7 HCV replicon, higher = more signal, called active from +8 up or from −8 down;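 note: Huh7 hepatoma cells carrying a hepatitis C replication reporter with no stimulus; test concentration not given here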
[3] = P. aeruginosa biofilm formation inhibitors, primary screen, PAO1 strain, BacTiter-Glo luminescence, LB-PBS (AID 1144); details: 12 h, higher = more signal
[4] = CREB reporter modulators without forskolin, primary screen, cell-based, PC12, CRE-LacZ reporter, unstimulated (AID 1145); details: no forskolin, luminescence, 4.5 h, higher = more signal, called active from +8 up or from −8 down
[5] = CREB reporter modulators under forskolin, primary screen, cell-based, PC12, CRE-LacZ reporter, forskolin-stimulated (AID 1146); details: luminescence, 4.5 h, higher = more signal, called active from +8 up or from −8 down;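 note: PC12 cells with 6xCRE LacZ reporter stimulated by forskolin 10 µM; beta-galactosidase reporter signal reflecting CREB driven transcription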
[6] = molecular target: Streptavidin (Streptomyces avidinii) (UniProt P22629); assay: streptavidin binders on small-molecule microarray, primary screen, artefact control for SMM compound annotation, biophysical, 635/667 nm fluorescence (AID 1147); details: streptavidin binding, higher = more signal;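 note: signal reflects streptavidin binding to arrayed compounds as a control protein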
Sequence of Streptavidin (Streptomyces avidinii) (P22629 whole entry, looked up): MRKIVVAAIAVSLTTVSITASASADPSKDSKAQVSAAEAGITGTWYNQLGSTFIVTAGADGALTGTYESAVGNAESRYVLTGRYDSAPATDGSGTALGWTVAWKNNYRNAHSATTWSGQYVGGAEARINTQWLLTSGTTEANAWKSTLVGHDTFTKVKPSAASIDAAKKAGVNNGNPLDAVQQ

[7] = small-molecule binders of probe aInhba, primary screen, biochemical, small-molecule microarray, 635/667 nm fluorescence (AID 1148); details: higher = more signal;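 note: score merges 667nm spot fluorescence with signal-to-noise for antibody binding to printed compounds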
Torsin-1A (Homo sapiens) [8] = molecular target: Torsin-1A (Homo sapiens) (UniProt O14656); assay: torsin A binders from cell lysate, primary screen, small-molecule microarray, wild-type, 635/667 nm (AID 1149); details: COS7 hTOR1A-WT lysate, 635 nm fluorescence, higher = more signal
Sequence of Torsin-1A (Homo sapiens) (O14656 whole entry, looked up): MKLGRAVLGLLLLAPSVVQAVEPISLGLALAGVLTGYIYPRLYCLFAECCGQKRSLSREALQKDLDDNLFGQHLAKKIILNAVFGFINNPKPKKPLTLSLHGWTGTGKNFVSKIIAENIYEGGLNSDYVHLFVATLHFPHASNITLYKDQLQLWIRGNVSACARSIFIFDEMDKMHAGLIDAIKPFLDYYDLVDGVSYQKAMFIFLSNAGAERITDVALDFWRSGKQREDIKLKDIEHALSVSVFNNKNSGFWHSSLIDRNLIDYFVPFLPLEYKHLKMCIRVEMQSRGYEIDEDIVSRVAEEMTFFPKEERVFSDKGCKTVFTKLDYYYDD

Torsin-1A (Homo sapiens) [9] = molecular target: Torsin-1A (Homo sapiens) (UniProt O14656); assay: small-molecule binders of mutant TOR1A in lysate, primary screen, cell lysate, small-molecule microarray, COS7 lysate, 635/667 nm fluorescence (AID 1150); details: COS7 hTOR1A mutant lysate, 635 nm fluorescence, higher = more signal;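 note: score pools 667 nm emission and signal to noise measuring lysate protein binding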
[10] = tested on: Sonic hedgehog protein (Shh); assay: small-molecule binders of Shh protein, primary screen, biochemical, small-molecule microarray, 635/667 nm fluorescence (AID 1151); details: small-molecule microarray binding, 635 nm fluorescence; higher = more signal;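 note: Shh protein binding to compounds spotted on small-molecule microarray slides; score combines spot fluorescence intensity with signal-to-noise across triplicate slides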
[11] = E. coli DRC41 culture turbidity changes, primary screen, E. coli filamentation inducer project, strain DRC41, OD650, 48 h (AID 1152);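 note: E. coli MC1000 strain DRC41 lacking acrAB efflux pump and sulA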; details: E. coli DRC41 (acrAB sulA), higher = more signal, called active from +8 up or from −8 down
[12] = small-molecule binders of probe aLefty1, primary screen, biochemical, small-molecule microarray, 635/667 nm fluorescence (AID 1153); details: higher = more signal;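 note: score merges spot fluorescence with signal-to-noise ratio from the scanned slide images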
[13] = PSAC antagonists in infected red cells, primary screen, cell-based, P. falciparum Indochina, OD700, 1 h (AID 1154); details: P. falciparum Indochina infected RBC osmotic lysis, higher = more signal, called active from +8 up or from −8 down
[14] = PSAC antagonists in infected red cells, primary screen, cell-based, P. falciparum Indochina, OD700, 2 h (AID 1155);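 note: lysis reports solute entry through the parasite surface anion channel PSAC; channel blockers reduce lysis of infected cells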; details: P. falciparum Indochina infected erythrocytes, osmotic lysis OD700; higher = more signal, called active from +8 up or from −8 down
[15] = osmotic lysis modulators in infected erythrocytes, primary screen, PSAC antagonist project, cell-based, P. falciparum Indochina, OD700, 3 h (AID 1156); details: higher = more signal, called active from +8 up or from −8 down
[16] = PSAC antagonists in infected red cells, primary screen, cell-based, P. falciparum Indochina, OD700, 18 h (AID 1157); details: P. falciparum Indochina infected erythrocytes, osmotic lysis OD700, 18 h; higher = more signal, called active from +8 up or from −8 down
[17] = modulators of S6 phosphorylation in cells, primary screen, cell-based, A549, cytoblot, luminescence, serum-stimulated (AID 1158); details: A549 phospho-S6 cytoblot, 5 h, higher = more signal;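 note: serum-stimulated A549 lung adenocarcinoma cells; signal is phosphorylated S6 detected by cytoblot immunostaining with HRP secondary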
[18] = molecular target: NADPH oxidase 2 (Homo sapiens) (UniProt P04839); assay: NOX2-dependent H2O2 signal modulators, primary screen, NOX inhibitor project, cell-based, HEK293-NOX2, PMA-stimulated, Amplex Red fluorescence (AID 1159); details: 45 min, higher = more signal, called active from +8 up or from −8 down; note: test concentration not given here
Sequence of NADPH oxidase 2 (Homo sapiens) (P04839 whole entry, looked up): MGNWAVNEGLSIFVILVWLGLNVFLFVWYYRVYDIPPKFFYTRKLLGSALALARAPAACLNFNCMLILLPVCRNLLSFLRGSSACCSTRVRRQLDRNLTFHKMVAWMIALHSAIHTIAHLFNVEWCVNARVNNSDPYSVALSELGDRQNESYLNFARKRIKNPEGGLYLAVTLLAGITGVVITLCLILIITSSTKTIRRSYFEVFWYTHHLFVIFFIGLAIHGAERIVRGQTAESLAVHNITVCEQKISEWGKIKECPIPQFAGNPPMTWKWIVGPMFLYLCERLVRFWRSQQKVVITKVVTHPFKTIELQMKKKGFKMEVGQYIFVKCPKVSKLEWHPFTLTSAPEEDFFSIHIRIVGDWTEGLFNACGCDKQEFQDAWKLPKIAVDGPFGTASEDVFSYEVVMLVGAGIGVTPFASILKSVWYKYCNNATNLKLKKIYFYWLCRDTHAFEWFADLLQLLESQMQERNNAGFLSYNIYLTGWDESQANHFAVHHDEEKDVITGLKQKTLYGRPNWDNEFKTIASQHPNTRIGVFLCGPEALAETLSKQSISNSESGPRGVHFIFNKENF

[19] = molecular target: NADPH oxidase 4 (Homo sapiens) (UniProt Q9NPH5); assay: NOX4-dependent H2O2 signal modulators, primary screen, NOX inhibitor project, cell-based, HEK293-NOX4, tetracycline-induced, Amplex Red fluorescence (AID 1160); details: 45 min, higher = more signal, called active from +8 up or from −8 down
Sequence of NADPH oxidase 4 (Homo sapiens) (Q9NPH5 whole entry, looked up): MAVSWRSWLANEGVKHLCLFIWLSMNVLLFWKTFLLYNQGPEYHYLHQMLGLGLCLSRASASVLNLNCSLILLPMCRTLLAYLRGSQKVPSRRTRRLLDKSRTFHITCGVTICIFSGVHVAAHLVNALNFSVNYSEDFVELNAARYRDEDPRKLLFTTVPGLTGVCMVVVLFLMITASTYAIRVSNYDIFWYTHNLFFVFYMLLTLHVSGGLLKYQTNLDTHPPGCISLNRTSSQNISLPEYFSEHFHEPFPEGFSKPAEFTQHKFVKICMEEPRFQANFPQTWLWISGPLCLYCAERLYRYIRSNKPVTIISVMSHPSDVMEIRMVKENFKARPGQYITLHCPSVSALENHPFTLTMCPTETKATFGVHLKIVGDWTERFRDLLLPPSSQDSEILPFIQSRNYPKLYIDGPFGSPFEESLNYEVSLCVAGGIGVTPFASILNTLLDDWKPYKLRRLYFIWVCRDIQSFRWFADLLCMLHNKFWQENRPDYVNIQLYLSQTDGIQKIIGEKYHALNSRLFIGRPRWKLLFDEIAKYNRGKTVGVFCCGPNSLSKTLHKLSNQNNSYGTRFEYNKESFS

[20] = molecular target: NADPH oxidase 5 (Homo sapiens) (UniProt Q96PH1); assay: NOX5-dependent H2O2 signal modulators, primary screen, NOX inhibitor project, cell-based, HEK293-NOX5, Amplex Red fluorescence (AID 1161); details: HEK293-NOX5, ionomycin, 45 min, higher = more signal
Sequence of NADPH oxidase 5 (Homo sapiens) (Q96PH1 whole entry, looked up): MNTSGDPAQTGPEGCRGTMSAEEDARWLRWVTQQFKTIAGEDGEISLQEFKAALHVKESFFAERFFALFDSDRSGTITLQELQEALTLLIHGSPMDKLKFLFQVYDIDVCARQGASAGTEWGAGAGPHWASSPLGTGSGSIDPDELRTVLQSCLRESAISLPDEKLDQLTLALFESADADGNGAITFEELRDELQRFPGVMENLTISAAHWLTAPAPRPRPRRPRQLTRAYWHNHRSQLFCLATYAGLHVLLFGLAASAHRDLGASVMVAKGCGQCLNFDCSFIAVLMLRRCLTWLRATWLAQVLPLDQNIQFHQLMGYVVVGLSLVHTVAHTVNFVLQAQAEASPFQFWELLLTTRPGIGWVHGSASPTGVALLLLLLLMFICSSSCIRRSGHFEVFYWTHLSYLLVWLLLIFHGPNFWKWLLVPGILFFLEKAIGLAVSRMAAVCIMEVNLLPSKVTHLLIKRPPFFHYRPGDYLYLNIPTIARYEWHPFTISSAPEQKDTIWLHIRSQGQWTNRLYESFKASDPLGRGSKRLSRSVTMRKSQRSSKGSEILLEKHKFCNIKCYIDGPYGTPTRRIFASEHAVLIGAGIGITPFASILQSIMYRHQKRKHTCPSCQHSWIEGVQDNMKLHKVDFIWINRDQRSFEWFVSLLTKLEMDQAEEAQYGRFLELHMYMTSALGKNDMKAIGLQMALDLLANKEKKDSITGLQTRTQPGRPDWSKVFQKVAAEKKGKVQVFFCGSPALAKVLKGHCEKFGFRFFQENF

Structure (SMILES) | composite z-score [1] | z-score [2] | z-score [3] | z-score [4] | z-score [5] | composite z-score [6] | composite z-score [7] | composite z-score (Torsin-1A (Homo sapiens) [8]) | composite z-score (Torsin-1A (Homo sapiens) [9]) | composite z-score [10] | z-score [11] | composite z-score [12] | z-score [13] | z-score [14] | z-score [15] | z-score [16] | z-score [17] | z-score [18] | z-score [19] | z-score [20]
COC(=O)[C@@]1(CCC(=O)OC(C)(C)C)N=C(c2ccc(OCCCO)cc2)O[C@H]1c1ccccc1N=[N+]=[N-] | 0.174 | -4.35 (inactive) | -0.656 (inactive) | 2.68 (inactive) | -1.21 (inactive) | -0.0572 | -0.101 | -0.184 | -0.143 | 0.696 | -0.871 (inactive) | -0.39 | 28.2 (active) | 25.2 (active) | 1.67 (inactive) | 5.1 (inactive) | -0.117 | -2.9 (inactive) | 0.248 (inactive) | -2.56
COC(=O)[C@@]1(Cc2ccc(F)cc2)[C@H]2c3cc(C(=O)N(C)C)n(Cc4ccc(Cl)c(C(F)(F)F)c4)c3C[C@H]2CN1C(=O)c1ccccc1 | 0.156 | -2.95 (inactive) | 0.44 (inactive) | 1.34 (inactive) | 0.778 (inactive) | 2.37 | 0.588 | 0.146 | 0.751 | -0.823 | -1.91 (inactive) | 1.54 | 7.17 (inactive) | 2.13 (inactive) | 0.512 (inactive) | 1.72 (inactive) | -0.186 | 0.23 (inactive) | -1.2 (inactive) | 0.627
COC(=O)C(CC#Cc1ccc2c(c1)[C@]1(C(=O)N2)[C@H](C(=O)Nc2nc3ccccc3s2)[C@H]2C(=O)O[C@H](c3ccccc3)[C@H](c3ccccc3)N2[C@@H]1c1ccc(O)cc1)C(=O)OC | 0.533 | -1 (inactive) | -0.672 (inactive) | 0.155 (inactive) | -0.669 (inactive) | 0.906 | 0.0487 | 0.71 | 0.964 | 0.967 | -1.2 (inactive) | 0.0809 | 1.14 (inactive) | 0.922 (inactive) | -4.32 (inactive) | 1.3 (inactive) | 0.0065 | 1.28 (inactive) | 0.602 (inactive) | -0.0824
CC(CO)N1C(=O)[C@@H]2C3C(=O)OCCC/C=C\[C@H]3OC23C=CCN(C(C)(C)C)C(=O)[C@@H]13 (stereo not given in full) | -0.221 | 0.559 (inactive) | -0.818 (inactive) | -0.488 (inactive) | 0.636 (inactive) | -0.221 | -0.128 | 1.17 | 2.21 | 0.777 | 0.458 (inactive) | -0.0984 | 0.943 (inactive) | 0.752 (inactive) | 2.51 (inactive) | 0.477 (inactive) | -0.0054 | 0.89 (inactive) | -0.437 (inactive) | 0.886
NC(=O)[C@@H]1[C@H]2C(=O)O[C@H](c3ccccc3)[C@H](c3ccccc3)N2[C@H](c2ccc(O)cc2)[C@@]12C(=O)Nc1ccccc12 | -0.766 | -4.14 (inactive) | -0.609 (inactive) | -0.491 (inactive) | 0.276 (inactive) | -0.99 | -0.152 | -2.99 | -2.06 | 0.154 | 0.428 (inactive) | 0.157 | 1.19 (inactive) | -0.619 (inactive) | -0.267 (inactive) | -2.21 (inactive) | 1.57 | -1.93 (inactive) | -1.13 (inactive) | -0.42
CC(C)c1ccc(NN2C(C(O)c3ccc(B(O)O)cc3)C=CC3C(=O)N(c4ccccc4)C(=O)C32)cc1 (stereo not given) | 0.262 | -0.0793 (inactive) | -1.06 (inactive) | 0.815 (inactive) | 1.65 (inactive) | 1.26 | 0.108 | 0.201 | 1.26 | 0.528 | -1.04 (inactive) | 0.0595 | 1.93 (inactive) | 0.698 (inactive) | 0.421 (inactive) | 1.27 (inactive) | -0.999 | -1.02 (inactive) | -2.31 (inactive) | -4.18
C=CCC(OC(C)=O)[C@@H]1[C@@H](N(Cc2cc3ccccc3o2)C(=O)c2cccc3ccccc23)c2cc(OCCCO)ccc2N1C(=O)c1ccc(-c2ccccc2)cc1 (stereo not given in full) | 0.15 | -1.82 (inactive) | 0.861 (inactive) | 1.38 (inactive) | -0.654 (inactive) | 0.111 | -0.196 | 0.736 | 0.223 | 0.464 | 1.45 (inactive) | 0.0341 | 1.01 (inactive) | 0.0907 (inactive) | 0.358 (inactive) | 0.554 (inactive) | 0.332 | 0.52 (inactive) | -1.87 (inactive) | -2.43
COC(=O)[C@@]1(Cc2ccccc2)N=C(c2ccc(OCCCO)cc2)O[C@H]1c1ccccc1 | 0.912 | -4.45 (inactive) | 0.35 (inactive) | 1.45 (inactive) | -2.12 (inactive) | -0.369 | 0.0816 | 0.348 | 1.74 | -0.0883 | 0.792 (inactive) | 0.236 | 23.4 (active) | 12.2 (active) | 0.737 (inactive) | 1.89 (inactive) | -0.182 | -5.76 (inactive) | -0.904 (inactive) | -3
